Inconclusive results are not listed. Values without a mark were called inactive. The source made the active and inactive calls. Calls follow the shape of the full dose curve.
Each compound was assayed against Vitamin D3 receptor (Homo sapiens) (UniProt P11473) (assay: qHTS assay to identify small molecule agonists of the vitamin D receptor (VDR) signaling pathway (AID 743222)). Conditions: HEK293T VDR-UAS-bla, beta-lactamase FRET ratio, 16 h; series mostly up to 63.5 µM.
From the text: National Center for Advancing Translational Sciences [NCATS]
NIH Chemical Genomics Center [NCGC]
U.S. Environmental Protection Agency [EPA]
National Institutes of Environmental Health Sciences [NIEHS]
National Toxicology Program [NTP]
U.S. Food and Drug Administration [FDA]
The vitamin D receptor (VDR), a member of nuclear hormone receptor superfamily, plays a critical role in calcium homeostasis and bone metabolism. It is also involved in cell differentiation and growth, and thrombogenicity.
Tox21 Assay Protocol Summary:
VDR-bla cells were dispensed at 2,000 cells/6 uL/well into black wall/clear-bottom 1536-well plates using a Multidrop Combi (Thermo Fisher Scientific, Waltham, MA) dispenser. After the assay plates were incubated at a 37C and 5% CO2 for 4 h, 23 nL of compounds dissolved in DMSO, positive controls or DMSO only was transferred to the assay plate by a Pintool station (Kalypsys, San Diego, CA). The plates were incubated at 37C and 5% CO2 for 16 h. After 1 uL of LiveBLAzerTM B/G FRET substrate was added using a Bioraptr Flying Reagent Dispenser (FRD) workstation (Beckman Coulter, Indianapolis, IN, USA), the plates were incubated at room temperature for 2 h, and fluorescence intensity was measured by an Envision plate reader (PerkinElmer, Shelton, CT).
% is scaled to controls: 0 for no effect and ±100 for the full control effect.

Vitamin D3 receptor (Homo sapiens), sequence (P11473 whole entry, looked up): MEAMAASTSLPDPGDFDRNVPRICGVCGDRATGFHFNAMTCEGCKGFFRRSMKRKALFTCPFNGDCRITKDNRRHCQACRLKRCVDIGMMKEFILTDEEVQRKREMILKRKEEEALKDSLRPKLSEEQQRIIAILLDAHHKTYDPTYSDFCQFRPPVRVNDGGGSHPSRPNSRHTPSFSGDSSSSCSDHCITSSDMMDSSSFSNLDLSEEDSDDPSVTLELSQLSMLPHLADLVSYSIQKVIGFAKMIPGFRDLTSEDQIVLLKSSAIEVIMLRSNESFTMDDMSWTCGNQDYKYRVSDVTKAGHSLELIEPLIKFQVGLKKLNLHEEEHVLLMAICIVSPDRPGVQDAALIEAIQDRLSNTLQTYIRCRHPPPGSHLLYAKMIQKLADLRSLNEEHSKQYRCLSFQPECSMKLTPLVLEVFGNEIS

| SMILES | outcome | activation |
| --- | --- | --- |
| CCCCCCCCC(=O)OCC | inactive | – |
| Cc1cccc(Nc2ccncc2S(=O)(=O)NC(=O)NC(C)C)c1 | inactive | – |
| C[N+](C)(C)CC(O)CCl (stereo not given) | inactive | – |
| CC(=O)OC(C)(C)Cc1ccccc1 | inactive | – |
| CCN(CCC#N)c1ccccc1 | inactive | – |
| O=S1(=O)CCCC1 | inactive | – |
| CCOC(=O)CC(CC(=O)OCC)(OC(C)=O)C(=O)OCC | inactive | – |
| Cc1ncc([N+](=O)[O-])n1CC(O)CCl (stereo not given) | inactive | – |
| CCCCCCCCCCCCCC(=O)OC | inactive | – |
| CC(C)c1ccccc1O | inactive | – |
| Cc1nc2n(c(=O)c1CCN1CCC(C(=O)c3ccc(F)cc3)CC1)CCS2 | inactive | – |
| CCC(CO)CO | inactive | – |
| COc1cccc2sc(N)nc12 | inactive | – |
| O=C1OC(=O)c2cc(Oc3ccc4c(c3)C(=O)OC4=O)ccc21 | inactive | – |
| CC(C)(C)NCCO | inactive | – |
| CC(=O)c1ccc2c(c1)CCCC2 | inactive | – |
| CCCC(C)CC (stereo not given) | inactive | – |
| O=S(=O)(O)CCO | inactive | – |
| CC(C)COC(=O)CC(C(=O)OCC(C)C)S(=O)(=O)O (stereo not given) | inactive | – |
| CC(=O)/C=C/c1ccco1 | inactive | – |

| SMILES | outcome | activation |
| --- | --- | --- |
| CC(C)COC(=O)/C=C/c1ccccc1 | inactive | – |
| Cc1ccccc1OCC1CO1 (stereo not given) | inactive | – |
| CCS(=O)(=O)CCn1c([N+](=O)[O-])cnc1C | inactive | – |
| Nc1ccc(/C=C/c2ccc(N)cc2S(=O)(=O)O)c(S(=O)(=O)O)c1 | – | 1.93% [at 0.554 µM] |
| CN=C(NC#N)NCCSCc1csc(N=C(N)N)n1 | inactive | – |
| C=C[Si](C)(C)O[Si](C)(C)C=C | inactive | – |
| CCCCCCCCCCCCCCCCCCN(C)C | inactive | – |
| FC(F)(F)/C(=N\OCC1OCCO1)c1ccc(Cl)cc1 | inactive | – |
| NC(Cc1c[nH]c2ccccc12)C(=O)O (stereo not given) | inactive | – |
| CCOC(=O)CCCCCCCCC(=O)OCC | inactive | – |
| CCC1COC(=O)O1 (stereo not given) | inactive | – |
| O=C(O)/C=C/c1ccccc1 | inactive | – |
| N#CCCOCCOCCC#N | inactive | – |
| Cc1oc(=O)oc1CN1CCN(c2cc3c(cc2F)c(=O)c(C(=O)O)c2n3C(C)S2)CC1 (stereo not given) | inactive | – |
| CCOC(=O)OCC/C(SC(=O)OCC)=C(\C)N(C=O)Cc1cnc(C)nc1N | inactive | – |
| C1CCN2C[C@@H]3C[C@@H](CN4CCCC[C@@H]34)[C@H]2C1 | inactive | – |
| CCCCCCCCOC(C)=O | inactive | – |
| CCCCCCCCCOCC1CO1 (stereo not given) | inactive | – |
| COCCOCCOCCOC | inactive | – |
| NC(=O)NC(=O)Cc1ccccc1 | inactive | – |
